# In all, about 5,500 compounds went through this assay and about 2,000 (36%) were called active. Roughly 18% stayed inconclusive and do not appear here. The list shows a part of the results. Unmarked numbers belong to inactive results. Rule as the data show it: active = normalized growth mostly below about 0.91 (no sharp cut-off); inconclusive = no clear call, values can overlap the other calls; inactive = mostly above about 0.92.
# Assay: chemical genetic growth profiling, strain panel (AID 1159580);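 also: tested at 20 µM; growth read once vehicle control cultures reached saturation at 30 °C; 1 = growth at the plate median or of vehicle wells; lower values mean less growth of the strain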
# Conditions: S. cerevisiae deletion strains, growth OD
compound,measurement,setting,value
COc1cc(N=Cc2cc(Cl)cc(Cl)c2OC(=O)c2cc(OC)c(OC)c(OC)c2)c(OC)cc1Cl,normalized growth,"locus YAR019C, strain CDC15, stronger effect = lower value",0.965
same,normalized growth,"locus YBL105C, strain PKC1, stronger effect = lower value",0.977
same,normalized growth,"locus YBR135W, strain CKS1, stronger effect = lower value",0.969
same,normalized growth,"locus YBR136W, strain MEC1, stronger effect = lower value",0.974
same,normalized growth,"locus YBR160W, strain CDC28, stronger effect = lower value",0.968
same,normalized growth,"locus YDL017W, strain CDC7, stronger effect = lower value",0.981
same,normalized growth,"locus YDL028C, strain MPS1, stronger effect = lower value",0.959
same,normalized growth,"locus YDL101C, strain DUN1, stronger effect = lower value",0.962
same,normalized growth,"locus YDL108W, strain KIN28, stronger effect = lower value",0.945
same,normalized growth,"locus YDL132W, strain cdc53, stronger effect = lower value",0.966
same,normalized growth,"locus YDL214C, strain PRR2, stronger effect = lower value",0.369 (active)
same,normalized growth,"locus YDR052C, strain DBF4, stronger effect = lower value",0.989
same,normalized growth,"locus YDR054C, strain cdc34, stronger effect = lower value",0.98
same,normalized growth,"locus YDR226W, strain ADK1, stronger effect = lower value",0.947
same,normalized growth,"locus YDR477W, strain SNF1, stronger effect = lower value",0.31 (active)
same,normalized growth,"locus YER123W, strain YCK3, stronger effect = lower value",0.212 (active)
same,normalized growth,"locus YER133W, strain GLC7, stronger effect = lower value",0.398 (active)
same,normalized growth,"locus YFL009W, strain cdc4, stronger effect = lower value",0.956
same,normalized growth,"locus YFL029C, strain CAK1, stronger effect = lower value",0.971
same,normalized growth,"locus YFR003C, strain YPI1, stronger effect = lower value",0.975
same,normalized growth,"locus YFR019W, strain FAB1, stronger effect = lower value",0.34 (active)
same,normalized growth,"locus YFR028C, strain CDC14, stronger effect = lower value",0.962
same,normalized growth,"locus YGR040W, strain KSS1, stronger effect = lower value",0.381 (active)
same,normalized growth,"locus YGR052W, strain FMP48, stronger effect = lower value",0.235 (active)
same,normalized growth,"locus YGR092W, strain DBF2, stronger effect = lower value",0.183 (active)
same,normalized growth,"locus YHR030C, strain SLT2, stronger effect = lower value",0.145 (active)
same,normalized growth,"locus YHR079C, strain IRE1, stronger effect = lower value",0.161 (active)
same,normalized growth,"locus YHR082C, strain KSP1, stronger effect = lower value",0.176 (active)
same,normalized growth,"locus YHR205W, strain SCH9, stronger effect = lower value",0.202 (active)
same,normalized growth,"locus YIL147C, strain SLN1, stronger effect = lower value",0.977
same,normalized growth,"locus YJL095W, strain BCK1, stronger effect = lower value",0.177 (active)
same,normalized growth,"locus YJL128C, strain PBS2, stronger effect = lower value",0.937
same,normalized growth,"locus YJL157C, strain FAR1, stronger effect = lower value",0.32 (active)
same,normalized growth,"locus YJR016C, strain ILV3, stronger effect = lower value",0.987
same,normalized growth,"locus YJR066W, strain TOR1 (second series), stronger effect = lower value",0.463 (active)
same,normalized growth,"locus YJR066W, strain TOR1, stronger effect = lower value",0.148 (active)
same,normalized growth,"locus YKL048C, strain ELM1, stronger effect = lower value",0.458 (active)
same,normalized growth,"locus YKL067W, strain YNK1, stronger effect = lower value",0.392 (active)
same,normalized growth,"locus YKL101W, strain HSL1, stronger effect = lower value",0.346 (active)
same,normalized growth,"locus YKL193C, strain SDS22, stronger effect = lower value",0.972
same,normalized growth,"locus YKL203C, strain TOR2, stronger effect = lower value",0.345 (active)
same,normalized growth,"locus YLR113W, strain HOG1, stronger effect = lower value",0.243 (active)
same,normalized growth,"locus YLR133W, strain CKI1, stronger effect = lower value",0.354 (active)
same,normalized growth,"locus YLR403W, strain SFP1, stronger effect = lower value",0.244 (active)
same,normalized growth,"locus YML070W, strain DAK1, stronger effect = lower value",0.317 (active)
same,normalized growth,"locus YMR001C, strain CDC5, stronger effect = lower value",0.963
same,normalized growth,"locus YMR205C, strain PFK2 (second series), stronger effect = lower value",0.421 (active)
same,normalized growth,"locus YMR277W, strain FCP1, stronger effect = lower value",0.954
same,normalized growth,"locus YNL006W, strain LST8, stronger effect = lower value",0.982
same,normalized growth,"locus YNL020C, strain ARK1, stronger effect = lower value",0.335 (active)
same,normalized growth,"locus YNL161W, strain CBK1, stronger effect = lower value",0.98
same,normalized growth,"locus YNL183C, strain NPR1, stronger effect = lower value",0.235 (active)
same,normalized growth,"locus YNL207W, strain RIO2, stronger effect = lower value",0.977
same,normalized growth,"locus YNL222W, strain SSU72, stronger effect = lower value",0.958
same,normalized growth,"locus YNL307C, strain MCK1 (second series), stronger effect = lower value",0.238 (active)
same,normalized growth,"locus YOL078W, strain AVO1, stronger effect = lower value",0.969
same,normalized growth,"locus YOL136C, strain PFK27, stronger effect = lower value",0.273 (active)
same,normalized growth,"locus YOR061W, strain CKA2, stronger effect = lower value",0.346 (active)
same,normalized growth,"locus YOR119C, strain RIO1, stronger effect = lower value",0.307 (active)
same,normalized growth,"locus YOR231W, strain MKK1, stronger effect = lower value",0.207 (active)
same,normalized growth,"locus YOR329C, strain SCD5, stronger effect = lower value",0.981
same,normalized growth,"locus YPL031C, strain PHO85, stronger effect = lower value",0.292 (active)
same,normalized growth,"locus YPL153C, strain RAD53, stronger effect = lower value",0.279 (active)
same,normalized growth,"locus YPL204W, strain HRR25, stronger effect = lower value",0.312 (active)
same,normalized growth,"locus YPL209C, strain IPL1, stronger effect = lower value",0.977
same,normalized growth,"locus YPL256C, strain CLN2, stronger effect = lower value",0.215 (active)
same,normalized growth,"locus YPR025C, strain CCL1, stronger effect = lower value",0.974
same,normalized growth,"locus YPR106W, strain ISR1, stronger effect = lower value",0.962
same,normalized growth,"locus YPR111W, strain DBF20, stronger effect = lower value",0.943
same,normalized growth,"strain NNK1, stronger effect = lower value",0.98
same,normalized growth,"strain TSCII, stronger effect = lower value",0.96

# From PubChem BioAssay AID1159580 (chemical genetic matrix, 2015)
